High-throughput results: PubChem, National Center for Advancing Translational Sciences (NCATS)
GPT2 inh: blocks human glutamate pyruvate transaminase 2; Q8TD30; AID 1671188; 100,000 compounds, 0.25% hits; Potency, µM (series often up to 57.7 µM), without a hit: top-dose activity change, negative = inhibition, usual class: inhibitors; Recombinant GPT2, coupled pyruvate oxidase/HRP Amplex Red fluorescence; note: potency is the fitted concentration of half-maximal effect; % is set by controls: 0 for no effect and ±100 for the full control effect; nearly all actives have a fitted effect of over 60% in size
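Recombinant GPT2 (10ng/uL) with 250uM a-KG and 2mM L-alanine, 30 min at room temperature, in HEPES pH 7.5 buffer. Pyruvate detected by pyruvate oxidase/HRP/Amplex Red fluorescence after 30 min in the dark; AOA (50uM) as positive control.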
IP6K1 inhibitor: IP6K1 kinase inhibition. Q92551. IP6K1 kinase, ADP-Glo luminescence, 2 h; active compounds read low. activity change, % (series mostly up to about 58 µM). 140,000 compounds, 0.81% hits; in the data active = activity change below about -25%; note: % is set by controls: 0 for no effect and ±100 for the full control effect
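ADP-Glo luminescence measures ADP made by human IP6K1 during a 2 h RT reaction with ATP/IP6 (mix at 1.3 mM/130 uM); top library doses 57.5 and 19.1 uM final.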
GPT2 inh cnf: human alanine aminotransferase 2 inhibition, confirmatory; shares compounds with GPT2 inh; GPT2 enzyme, coupled Amplex Red pyruvate fluorescence; Potency, µM, most hits filed as inhibitors; 95 compounds, 90% hits
* = called active by the depositor; i = inactive; ? = inconclusive; · = no result shown; [ ] = dose if it differs, or a comment. In the library only some 0.82% were active in any assay of this set; here they are far more common. Unless noted, calls come from the whole dose curve; as a rule, active = well fitted inhibition curve with a large enough effect; inconclusive = small, poorly fitted or top-dose-only effect; inactive = flat fitted curve, though single readings scatter.

SMILES	GPT2 inh	IP6K1 inhibitor	GPT2 inh cnf
C[C@@H]1CN(C(=O)c2cc(N3CCOCC3)cc3c2OCCN3C)C[C@H](C)O1	·	·	4.4*
CS(=O)(=O)c1ccc(S(=O)(=O)N2CCC3(CCCNC3)C2)cc1 (configuration not stated)	i	-13	·
CCc1ccc(-n2c(=O)c3c4c(sc3n(Cc3ccc(C)cc3)c2=O)CCC4)cc1	·	4	·
N#Cc1cccc(S(=O)(=O)N2CC(C(=O)NC3CCCCC3)C3(CCOCC3)C2)c1 (configuration not stated)	-21%	11	·
O=C(O)c1ccccc1Nc1ccccc1	i	·	·
CN1C(=O)c2cccn2CC1C(=O)Nc1ccccc1 (configuration not stated)	i	-6	·
COc1cc(N2CCOCC2)ccc1Nc1ncc(F)c(Nc2ccccc2NS(C)(=O)=O)n1	3.2µM*	3	1.9*
COc1ccc(-c2ccc3nc(-c4cccc(Cl)c4)oc3c2)c(OC)c1OC	?	-4	2.4*
COc1cc(N2CCOCC2)ccc1Nc1ncc(Cl)c(Nc2ccccc2NS(C)(=O)=O)n1	5µM*	-5	1.5*
CCN(CC)c1ccc(NC(=O)CCn2ccn3nc4c(c3c2=O)CCCC4)c(C)c1	?	18	1.7*
COc1ccccc1-c1cccc(CN2CCCC(C(=O)N3CCCC(C)C3)C2)c1 (configuration not stated)	-4%	-7	·
CNC(=O)[C@@H](c1ccccc1F)N1CCC[C@H]1C(=O)NC1CC1	2%[88.5 µM]	1	·
COc1ccc(CCC(=O)N2CCOc3ccc(N4CCCC4)cc3C2)cc1	3.2µM*	8	1.5*
Cc1ccc(CNC(=O)C(C)n2nc(C)n3c(cc4sccc43)c2=O)cc1 (configuration not stated)	·	-12	·
CCc1nc(C(N)=O)c(Nc2ccc(N3CCC(N4CCN(C)CC4)CC3)c(OC)c2)nc1NC1CCOCC1	8.6µM*	26	3.1*
O=C(COc1ccc(F)cc1)NCC(=O)N1CCN(c2ccccn2)CC1	?	-4	·
O=C(c1ccc(Cl)cc1)N1CCC2(CC1)COc1ccccc1[S+](=O)([O-])N2	i	17	·
O=C1NC(Cc2c[nH]c3ccccc23)C(=O)NC1Cc1c[nH]c2ccccc12 (configuration not stated)	i	2	·
COCC(=O)N1CCCC(C(=O)NCc2ccccc2OC)CCNC(=O)CC1 (configuration not stated)	1%	-3	·
O=[S+]([O-])(c1cccc(C(F)(F)F)c1)N1CCN(Cc2ccccc2-c2cccnc2)CC1	4%	11	·
CCCn1ccc2sc(C)c(C(=O)NCc3ccccc3OCC)c2c1=O	i	8	·
Cc1cn2c(=O)c(S(=O)(=O)NCCc3ccc(Cl)cc3)c(C)nc2s1	·	-6	·
CCOCc1nc(C2CCCN2S(=O)(=O)c2cccnc2)no1 (configuration not stated)	1%	8	·
CN(C)c1ccc2c(c1)CN(C(=O)c1cnn(C)c1)CCO2	1µM*	-6	0.69*
